Results filed as inconclusive are left out. Calls of active or inactive are those of the source. The calls were made as follows, unless noted: active = hit-call score of the fitted dose curve at least 0.9, where 1 is the maximum; inactive = score below 0.9.
Experiments:
[1] = ATG_NF_kB_CIS: Attagene CIS-FACTORIAL HepG2 Assay for human Nuclear Factor Kappa B (NF-kB) (AID 2282991); settings: HepG2 Attagene cis-factorial NF-kB reporter mRNA; actives raise or lower the signal
Summary of the method: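 Endpoint from a 52-component multiplexed HepG2 reporter panel: cis-regulated transcription units transiently transfected, 24 h dosing, reporter mRNA quantified by RT-PCR and capillary electrophoresis, scored as increase or decrease against DMSO.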

[2] = ATG_NRF2_ARE_CIS: Attagene CIS-FACTORIAL HepG2 Assay for human Nuclear Factor Erythroid 2 Related Factor 2 (NFR2) response to Antioxidant Response Elements (ARE) (AID 2282992); settings: HepG2 Attagene ARE/NRF2 reporter, transcription factor activity; actives raise or lower the signal;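 as to AC50: reporter mRNA level measured by RT-PCR and capillary electrophoresis fluorescence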
Summary of the method: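 HepG2 cells transiently transfected with multiplexed cis-regulated reporter transcription units measure endogenous transcription factor activity. Reporter mRNA at 24 h is quantified by RT-PCR, fluorescent labelling and capillary electrophoresis, with bidirectional fitting relative to DMSO.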

[3] = ATG_Oct_MLP_CIS: Attagene CIS-FACTORIAL HepG2 Assay for human Octamer-Binding Transcription Factor (Oct) (AID 2282993); settings: HepG2 Attagene cis-factorial Oct reporter, mRNA; actives raise or lower the signal
Summary of the method: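 HepG2 cells transiently transfected with cis-element-driven reporter transcription units (endogenous TF activity); 24 h compound exposure. Reporter mRNA quantified by RT-PCR, 6-FAM labelling, HpaI digestion and capillary electrophoresis; bidirectional fit versus DMSO baseline.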

[4] = target: Cellular tumor antigen p53 (Homo sapiens) (UniProt P04637); test: ATG_p53_CIS: Attagene CIS-FACTORIAL HepG2 Assay for human p53 Transcription Factor (AID 2282994); settings: HepG2 p53 cis-element reporter, Attagene mRNA; actives raise or lower the signal
Chain of Cellular tumor antigen p53 (Homo sapiens) (P04637 whole entry, looked up): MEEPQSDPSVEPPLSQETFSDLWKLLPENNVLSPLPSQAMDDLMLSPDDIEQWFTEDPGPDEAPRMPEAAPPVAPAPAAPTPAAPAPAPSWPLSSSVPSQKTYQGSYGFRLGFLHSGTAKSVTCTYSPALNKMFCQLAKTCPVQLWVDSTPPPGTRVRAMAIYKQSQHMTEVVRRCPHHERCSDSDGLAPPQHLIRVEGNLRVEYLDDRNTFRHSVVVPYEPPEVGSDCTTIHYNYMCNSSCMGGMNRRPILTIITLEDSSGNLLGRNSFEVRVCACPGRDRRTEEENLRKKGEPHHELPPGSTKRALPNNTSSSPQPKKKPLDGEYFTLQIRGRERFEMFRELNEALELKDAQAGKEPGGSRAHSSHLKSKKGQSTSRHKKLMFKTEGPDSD
Summary of the method: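 HepG2 cells transiently transfected with multiplexed cis-regulated reporter transcription units read endogenous TF activity. After 24 h compound exposure, reporter mRNA was quantified by RT-PCR, fluorescent labelling, HpaI digestion and capillary electrophoresis; bidirectional fits versus DMSO baseline.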

[5] = target: human Peroxisome Proliferator-activated Receptor alpha (PPARa), PPARA (gene 5465) (UniProt Q07869); test: ATG_PPARa_TRANS: Attagene TRANS-FACTORIAL HepG2 Assay for human Peroxisome Proliferator-activated Receptor alpha (PPARa) (AID 2283001; active = hit-call score of the fitted dose curve at least 0.9, where 1 is the maximum)
Chain of human Peroxisome Proliferator-activated Receptor alpha (PPARa), PPARA (gene 5465) (Q07869 whole entry, looked up, the tested form may be a part): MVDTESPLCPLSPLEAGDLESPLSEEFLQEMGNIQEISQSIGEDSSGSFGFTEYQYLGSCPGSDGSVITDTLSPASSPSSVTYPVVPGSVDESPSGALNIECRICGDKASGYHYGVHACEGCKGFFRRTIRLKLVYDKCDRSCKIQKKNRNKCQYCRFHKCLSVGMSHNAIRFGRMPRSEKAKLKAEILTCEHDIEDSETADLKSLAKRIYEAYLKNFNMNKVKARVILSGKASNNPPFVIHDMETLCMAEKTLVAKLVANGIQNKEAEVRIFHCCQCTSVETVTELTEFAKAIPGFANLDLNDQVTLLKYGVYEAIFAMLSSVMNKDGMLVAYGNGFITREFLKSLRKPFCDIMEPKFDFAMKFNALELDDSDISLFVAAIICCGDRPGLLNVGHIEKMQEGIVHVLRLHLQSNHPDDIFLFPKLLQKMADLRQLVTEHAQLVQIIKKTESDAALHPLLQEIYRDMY
Summary of the method: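 Read-out is fluorescence of reporter cDNA fragments resolved by capillary electrophoresis after RT-PCR. Human HepG2 liver cells carried transfected PPARa-Gal4 chimera and GAL4-UAS reporter units, treated 24 h; activity scored as increase over DMSO.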

[6] = target: human Peroxisome Proliferator-activated Receptor delta (PPARd), PPARD (gene 5467) (UniProt Q03181); test: ATG_PPARd_TRANS: Attagene TRANS-FACTORIAL HepG2 Assay for human Peroxisome Proliferator-activated Receptor delta (PPARd) (AID 2283002; active = hit-call score of the fitted dose curve at least 0.9, where 1 is the maximum)
Chain of human Peroxisome Proliferator-activated Receptor delta (PPARd), PPARD (gene 5467) (Q03181 whole entry, looked up, the tested form may be a part): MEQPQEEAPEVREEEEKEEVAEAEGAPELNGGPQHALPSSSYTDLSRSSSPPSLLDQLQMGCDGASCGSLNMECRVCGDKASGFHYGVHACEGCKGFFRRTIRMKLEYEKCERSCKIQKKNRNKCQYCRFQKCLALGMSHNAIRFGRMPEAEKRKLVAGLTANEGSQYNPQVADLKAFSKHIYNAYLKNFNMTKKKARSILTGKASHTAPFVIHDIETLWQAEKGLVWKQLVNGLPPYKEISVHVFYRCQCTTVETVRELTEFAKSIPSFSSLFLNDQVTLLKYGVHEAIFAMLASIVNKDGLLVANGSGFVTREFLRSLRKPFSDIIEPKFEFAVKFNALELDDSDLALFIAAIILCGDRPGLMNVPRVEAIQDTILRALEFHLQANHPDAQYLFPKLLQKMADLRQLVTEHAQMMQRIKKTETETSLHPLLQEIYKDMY
Summary of the method: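 Read-out is induced reporter mRNA, quantified by RT-PCR with fluorescent labelling and capillary electrophoresis after 24 h dosing. Cells are HepG2 transiently carrying multiple GAL4-UAS reporter units driven by exogenous NR-GAL4 chimeras; DMSO serves as baseline.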

[7] = target: Peroxisome proliferator-activated receptor gamma (Homo sapiens) (UniProt P37231); test: ATG_PPARg_TRANS: Attagene TRANS-FACTORIAL HepG2 Assay for human Peroxisome Proliferator-activated Receptor-gamma (PPARg) (AID 2283007; active = hit-call score of the fitted dose curve at least 0.9, where 1 is the maximum)
Chain of Peroxisome proliferator-activated receptor gamma (Homo sapiens) (P37231 whole entry, looked up, the tested form may be a part): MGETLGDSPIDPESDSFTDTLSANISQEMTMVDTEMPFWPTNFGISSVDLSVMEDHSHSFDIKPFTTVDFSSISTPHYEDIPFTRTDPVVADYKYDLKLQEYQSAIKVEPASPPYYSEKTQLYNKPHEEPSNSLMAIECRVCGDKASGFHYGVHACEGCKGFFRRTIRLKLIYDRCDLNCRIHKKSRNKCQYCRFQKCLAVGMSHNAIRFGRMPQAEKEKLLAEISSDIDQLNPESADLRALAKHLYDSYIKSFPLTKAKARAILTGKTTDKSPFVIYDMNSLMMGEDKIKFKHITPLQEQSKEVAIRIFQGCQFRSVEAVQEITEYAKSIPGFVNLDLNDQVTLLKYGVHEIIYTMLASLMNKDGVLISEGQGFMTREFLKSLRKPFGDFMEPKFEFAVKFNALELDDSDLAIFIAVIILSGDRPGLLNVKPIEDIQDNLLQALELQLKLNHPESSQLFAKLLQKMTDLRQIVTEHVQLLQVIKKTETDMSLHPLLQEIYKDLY
Summary of the method: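 Endpoint reflects upward reporter mRNA change versus DMSO controls. Setup: transiently transfected HepG2, GAL4-UAS reporters driven by chimeric NR-Gal4, 24 h incubation, RT-PCR with capillary electrophoresis read-out.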

[8] = target: Nuclear receptor subfamily 1 group I member 2 (Homo sapiens) (UniProt O75469); test: ATG_PXR_TRANS: Attagene TRANS-FACTORIAL HepG2 Assay for human Pregnane X Receptor (PXR) (AID 2283008; active = hit-call score of the fitted dose curve at least 0.9, where 1 is the maximum)
Chain of Nuclear receptor subfamily 1 group I member 2 (Homo sapiens) (O75469 whole entry, looked up, the tested form may be a part): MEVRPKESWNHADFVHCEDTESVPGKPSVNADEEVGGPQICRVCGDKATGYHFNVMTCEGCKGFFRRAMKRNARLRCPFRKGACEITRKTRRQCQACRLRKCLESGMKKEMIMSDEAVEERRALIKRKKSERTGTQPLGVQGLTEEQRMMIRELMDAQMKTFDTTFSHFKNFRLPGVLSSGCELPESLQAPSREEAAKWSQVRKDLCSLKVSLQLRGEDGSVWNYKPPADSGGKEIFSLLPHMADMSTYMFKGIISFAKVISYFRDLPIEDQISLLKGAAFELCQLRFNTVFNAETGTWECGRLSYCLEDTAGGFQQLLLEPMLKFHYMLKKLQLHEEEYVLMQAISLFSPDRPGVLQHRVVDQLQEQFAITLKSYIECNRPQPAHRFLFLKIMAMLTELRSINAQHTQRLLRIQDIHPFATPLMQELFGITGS
Summary of the method: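 HepG2 cells transiently transfected with multiple reporter units, here a PXR-GAL4 chimera driving a GAL4-UAS reporter; 24 h compound exposure. Reporter mRNA measured by RT-PCR, FAM labelling and capillary electrophoresis; gain of signal fitted against DMSO baseline.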

[9] = target: human RAR-related Orphan Receptor beta (RORb), RORB (gene 6096) (UniProt Q92753); test: ATG_RORb_TRANS: Attagene TRANS-FACTORIAL HepG2 Assay for human RAR-related Orphan Receptor beta (RORb) (AID 2283010; active = hit-call score of the fitted dose curve at least 0.9, where 1 is the maximum)
Chain of human RAR-related Orphan Receptor beta (RORb), RORB (gene 6096) (Q92753 whole entry, looked up, the tested form may be a part): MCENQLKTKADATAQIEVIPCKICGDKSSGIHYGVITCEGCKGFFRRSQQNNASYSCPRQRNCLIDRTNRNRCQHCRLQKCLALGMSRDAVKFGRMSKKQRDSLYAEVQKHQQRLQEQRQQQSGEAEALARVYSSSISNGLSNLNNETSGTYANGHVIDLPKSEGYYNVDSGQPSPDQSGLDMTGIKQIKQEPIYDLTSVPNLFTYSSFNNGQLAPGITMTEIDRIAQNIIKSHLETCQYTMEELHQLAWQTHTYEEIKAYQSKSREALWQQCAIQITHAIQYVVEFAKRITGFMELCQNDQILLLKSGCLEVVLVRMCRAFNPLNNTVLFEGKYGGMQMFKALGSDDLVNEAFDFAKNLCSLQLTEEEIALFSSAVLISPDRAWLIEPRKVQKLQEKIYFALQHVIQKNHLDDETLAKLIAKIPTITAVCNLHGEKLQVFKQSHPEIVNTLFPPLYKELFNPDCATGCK
Summary of the method: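 HepG2 cells transiently transfected with GAL4-UAS reporter units expressing chimeric NR-Gal4 protein; reporter mRNA measured 24 h after dosing by RT-PCR, 6-FAM labelling and capillary electrophoresis. Gain-of-signal fitted relative to DMSO baseline.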

[10] = target: human Retinoic Acid Receptor beta (RARb), RARB (gene 5915) (UniProt P10826); test: ATG_RARb_TRANS: Attagene TRANS-FACTORIAL HepG2 Assay for human Retinoic Acid Receptor beta (AID 2283004; active = hit-call score of the fitted dose curve at least 0.9, where 1 is the maximum)
Chain of human Retinoic Acid Receptor beta (RARb), RARB (gene 5915) (P10826 whole entry, looked up, the tested form may be a part): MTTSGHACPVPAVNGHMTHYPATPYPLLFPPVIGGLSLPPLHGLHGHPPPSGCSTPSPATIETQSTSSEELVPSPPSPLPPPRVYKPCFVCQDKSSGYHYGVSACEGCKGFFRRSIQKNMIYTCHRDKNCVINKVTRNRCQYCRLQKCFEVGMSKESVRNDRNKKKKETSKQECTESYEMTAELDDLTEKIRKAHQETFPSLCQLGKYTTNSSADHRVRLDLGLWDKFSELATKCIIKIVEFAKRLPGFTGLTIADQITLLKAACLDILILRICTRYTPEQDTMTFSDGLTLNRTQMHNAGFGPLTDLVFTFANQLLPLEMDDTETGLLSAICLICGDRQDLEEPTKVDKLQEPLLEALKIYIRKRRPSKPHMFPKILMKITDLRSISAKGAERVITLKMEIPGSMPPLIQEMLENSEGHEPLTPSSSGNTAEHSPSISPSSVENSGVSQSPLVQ
Summary of the method: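 Induction of reporter mRNA from a chimeric RARb-Gal4 construct was measured by RT-PCR, FAM labelling, HpaI digestion and capillary electrophoresis. Measurements followed 24 h compound treatment of transiently transfected human HepG2 liver cells, with DMSO as baseline.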

[11] = target: human Retinoic Acid Receptor gamma (RARg), RARG (gene 5916) (UniProt P13631); test: ATG_RARg_TRANS: Attagene TRANS-FACTORIAL HepG2 Assay for human Retinoic Acid Receptor gamma (RARg) (AID 2283009; active = hit-call score of the fitted dose curve at least 0.9, where 1 is the maximum)
Chain of human Retinoic Acid Receptor gamma (RARg), RARG (gene 5916) (P13631 whole entry, looked up, the tested form may be a part): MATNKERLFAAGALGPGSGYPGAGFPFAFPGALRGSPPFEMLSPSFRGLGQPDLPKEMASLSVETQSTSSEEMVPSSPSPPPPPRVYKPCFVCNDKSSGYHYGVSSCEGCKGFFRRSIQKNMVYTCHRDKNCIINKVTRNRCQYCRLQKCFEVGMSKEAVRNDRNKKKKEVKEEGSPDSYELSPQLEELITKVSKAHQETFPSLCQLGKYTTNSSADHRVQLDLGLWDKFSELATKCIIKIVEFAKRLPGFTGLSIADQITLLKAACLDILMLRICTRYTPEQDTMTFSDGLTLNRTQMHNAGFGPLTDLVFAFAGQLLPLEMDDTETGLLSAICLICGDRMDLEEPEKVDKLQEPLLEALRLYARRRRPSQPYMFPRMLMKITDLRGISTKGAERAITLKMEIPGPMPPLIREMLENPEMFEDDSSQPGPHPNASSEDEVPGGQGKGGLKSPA
Summary of the method: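 HepG2 transiently transfected with GAL4-UAS reporter units and chimeric NR-Gal4 constructs; 24 h compound exposure. Reporter mRNA quantified by RT-PCR, FAM labeling, HpaI digestion and capillary electrophoresis; gain-of-signal versus DMSO.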

[12] = BSK_3C_uPAR: BioMAP Diversity Plus: 3C Assay for Urokinase-type plasminogen activator receptor (uPAR) Biomarker Activity (AID 2282998); settings: BioMAP 3C HUVEC, uPAR biomarker ELISA; actives raise or lower the signal
Summary of the method: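 Primary human umbilical vein endothelial cells, 3C system; surface uPAR measured by ELISA 24 h after dosing. Cytotoxicity via SRB total protein in parallel cultures; bidirectional fit against DMSO.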

[13] = BSK_3C_VCAM1: BioMAP Diversity Plus: 3C Assay for Vascular cell adhesion molecule 1 (VCAM1) Biomarker Activity (AID 2282999); settings: BioMAP 3C HUVEC, VCAM1 ELISA, cytokine-stimulated; actives raise or lower the signal
Summary of the method: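 Endothelial cells from human umbilical vein are treated with test chemical. At 24 h, VCAM-1 is measured by ELISA, and responses in either direction are fitted relative to DMSO.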

[14] = BSK_4H_Eotaxin3: BioMAP Diversity Plus: 4H Assay for Eotaxin 3 Biomarker Activity (AID 2283000); settings: primary human endothelial cells (HUVEC); actives raise or lower the signal;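 also: CCL26 protein level quantified by ELISA in parallel with SRB cytotoxicity check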
Summary of the method: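 Human umbilical vein endothelial cells (BSK_4H system) dosed with test chemical; Eotaxin-3 (CCL26) measured by ELISA 24 h after dosing. Bidirectional curve fitting relative to DMSO negative control as baseline.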

[15] = read-out: Intercellular Adhesion Molecule 1 (ICAM1), ICAM1 (gene 3383); test: BSK_3C_ICAM1: BioMAP Diversity Plus: 3C Assay for Intercellular Adhesion Molecule 1 (ICAM1) Biomarker Activity (AID 2283003); settings: primary human endothelial cells (HUVEC); actives raise or lower the signal
Summary of the method: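 HUVEC primary cells stimulated under 3C conditions; ICAM1 measured by ELISA 24 h after compound dosing. Curves fitted bidirectionally against the DMSO baseline. Overt cytotoxicity checked by SRB staining of parallel cultures.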

[16] = BSK_3C_Proliferation: Cell Proliferation Assessment in the BioMAP Diversity Plus: 3C Assay (AID 2283006); settings: primary human endothelial cells (HUVEC);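 as to AC50: potency may reflect either rise or fall in cell number versus DMSO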
Summary of the method: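 Subconfluent HUVEC (3C system) cultured with chemical; relative cell number read at 48 h by sulforhodamine B total-protein staining (0.1% SRB after 10% TCA fixation, 560 nm). Bidirectional fit relative to DMSO.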

[17] = target: human RAR-related Orphan Receptor gamma (RORg), RORC (gene 6097) (UniProt P51449); test: ATG_RORg_TRANS: Attagene TRANS-FACTORIAL HepG2 Assay for human RAR-related Orphan Receptor gamma (RORg) (AID 2283011; active = hit-call score of the fitted dose curve at least 0.9, where 1 is the maximum)
Chain of human RAR-related Orphan Receptor gamma (RORg), RORC (gene 6097) (P51449 whole entry, looked up, the tested form may be a part): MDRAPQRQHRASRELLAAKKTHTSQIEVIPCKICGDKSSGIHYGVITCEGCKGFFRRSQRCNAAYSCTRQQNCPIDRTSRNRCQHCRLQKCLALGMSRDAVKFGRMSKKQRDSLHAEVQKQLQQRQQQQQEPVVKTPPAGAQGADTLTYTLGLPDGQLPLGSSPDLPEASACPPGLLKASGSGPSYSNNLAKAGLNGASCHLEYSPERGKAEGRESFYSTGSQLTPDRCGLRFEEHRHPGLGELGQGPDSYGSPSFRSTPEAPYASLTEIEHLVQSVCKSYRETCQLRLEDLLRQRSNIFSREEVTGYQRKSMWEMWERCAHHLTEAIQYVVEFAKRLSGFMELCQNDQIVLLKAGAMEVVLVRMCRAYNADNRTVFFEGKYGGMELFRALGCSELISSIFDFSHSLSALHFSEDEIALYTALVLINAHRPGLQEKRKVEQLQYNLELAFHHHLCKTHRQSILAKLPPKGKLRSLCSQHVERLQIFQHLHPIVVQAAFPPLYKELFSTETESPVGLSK
Summary of the method: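 Reporter transcripts from a transfected RORg-GAL4 chimera in HepG2 cells were quantified 24 h after dosing by RT-PCR, 6-FAM labelling, HpaI digestion and capillary electrophoresis; increases over DMSO baseline were fitted.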

[18] = target: Retinoic acid receptor alpha (Homo sapiens) (UniProt P10276); test: ATG_RARa_TRANS: Attagene TRANS-FACTORIAL HepG2 Assay for human Retinoic Acid Receptor alpha (RARa) (AID 2283005; active = hit-call score of the fitted dose curve at least 0.9, where 1 is the maximum)
Chain of Retinoic acid receptor alpha (Homo sapiens) (P10276 whole entry, looked up, the tested form may be a part): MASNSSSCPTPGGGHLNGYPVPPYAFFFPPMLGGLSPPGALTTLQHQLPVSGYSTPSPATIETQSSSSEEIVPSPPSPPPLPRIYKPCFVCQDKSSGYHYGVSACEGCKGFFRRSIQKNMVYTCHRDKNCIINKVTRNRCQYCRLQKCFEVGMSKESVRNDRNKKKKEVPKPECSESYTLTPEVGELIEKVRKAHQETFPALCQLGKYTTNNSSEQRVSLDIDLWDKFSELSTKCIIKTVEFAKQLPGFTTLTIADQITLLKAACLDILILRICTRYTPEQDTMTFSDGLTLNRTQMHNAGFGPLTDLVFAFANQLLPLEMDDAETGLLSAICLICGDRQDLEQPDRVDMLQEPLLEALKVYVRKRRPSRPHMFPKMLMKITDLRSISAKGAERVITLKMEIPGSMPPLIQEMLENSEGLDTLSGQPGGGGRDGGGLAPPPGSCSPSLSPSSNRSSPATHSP
Summary of the method: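 Reporter transcripts, measured by RT-PCR with fluorescent labeling and capillary electrophoresis after 24 h dosing, reflect activity of an exogenous human RARa–GAL4 fusion in transiently transfected HepG2. Fitted for increase relative to DMSO.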

Measured: AC50

O=CC(F)(F)C(F)(F)C(F)(F)C(F)F
inactive: [1] | [2] | [3] | [4] | [5] | [6] | [7] | [8] | [9]

Nc1ccc(O)c(C(=O)O)c1
inactive: [1] | [3] | [4] | [5] | [6] | [10] | [8] | [11] | [9]

N=C(N)c1ccc(OCCCCCOc2ccc(C(=N)N)cc2)cc1
inactive: [13] | [14] | [5] | [6] | [15]
active: [1] 87.5 µM | [2] 0.732 µM | [3] 34.4 µM | [12] 7.78 µM | [16] 5.13 µM

FC(F)(F)C(F)(F)C(F)(F)C(F)(F)I
inactive: [1] | [2] | [3] | [4] | [5] | [6] | [10] | [7] | [8] | [17]

O=CC(F)(F)C(F)(F)C(F)(F)F
inactive: [1] | [2] | [3] | [4] | [6] | [8] | [9]

CCOCCOCC
inactive: [1] | [2] | [4] | [7] | [8] | [9] | [17]

O=S(=O)(O)c1ccccc1
inactive: [1] | [2] | [3] | [5] | [7] | [8] | [11] | [9]

CCCCc1ccc2ccccc2c1S(=O)(=O)O
inactive: [1] | [3] | [4] | [5] | [6] | [11] | [9] | [17]
active: [2] 8.84 µM | [7] 45.4 µM | [8] 2.67 µM

CCc1cccc(CC)c1NC(=O)C(=O)O
inactive: [1] | [2] | [3] | [4] | [5] | [6] | [8] | [17]

O=C(O)c1cccc(C(=O)O)n1
inactive: [1] | [3] | [4] | [6]

CCOC(OCC)C(=O)c1ccccc1
inactive: [1] | [2] | [3] | [4] | [10] | [18] | [7] | [9]
active: [8] 16.7 µM

Oc1c(Cl)ccc(Cl)c1Cl
active: [7] 19.5 µM
inactive: [2] | [3] | [4] | [5] | [18] | [8] | [11] | [9]

CC=O
inactive: [1] | [2] | [4] | [10] | [17]

C[C@]12CC[C@@H]3c4ccc(O)cc4CC[C@H]3[C@@H]1C[C@@H](O)[C@@H]2O
not listed: [7] | [9] | [11]
inactive: all other assays above

CCCCC(CC)C(=O)OCCOCCOCCOCCOC(=O)C(CC)CCCC (stereo not drawn)
inactive: [1] | [3] | [12] | [13] | [14] | [5] | [15] | [7]
active: [16] 20 µM | [8] 35.3 µM

CCC(=O)O
inactive: [1] | [2] | [4] | [5] | [6] | [18] | [7] | [8] | [17]

CC(C)(c1ccc(Oc2ccc(N)cc2)cc1)c1ccc(Oc2ccc(N)cc2)cc1
inactive: [1] | [3] | [4] | [6] | [17]
active: [2] 3.71 µM | [7] 1.69 µM | [8] 2.28 µM

Source: PubChem BioAssay (EPA / NIEHS)
